Most compounds without a hit are left out; they make up all but 2.2% or so of the library.
Ba/F3 V617F tox: reduced viability of JAK2V617F-dependent Ba/F3 cells, primary screen, JAK2V617F inhibitor project, cell-based, Ba/F3 EpoR-JAK2V617F, luminescence. ATP luminescence. actives 1.1% (n = 220,000). inhibition, % at 5.6 µM;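 active = inhibition above the campaign mean plus 3 SD over all tested compounds, cut at about 24% in these data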;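 also: cytokine-independent growth of Ba/F3 cells driven by EpoR plus mutant JAK2; 0% = DMSO-treated cells and 100% = JAK inhibitor I control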
IEC-6 tox: cytotoxicity in IEC-6 intestinal epithelial cells, primary screen, cytotoxicity control for KLF5 inhibitor project, cell-based, luminescence | inhibition, % at 5 µM | IEC-6 cytotoxicity, luminescence viability | actives 0.78% (n = 290,000); in the data active = inhibition above about 22%;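 also: 0% = plate median of test compound wells and 100% = cytotoxic reference compound wells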
aSyn UTR inh: MLPCN primary screen, SNCA 5' untranslated region; alpha-synuclein 5'UTR reporter, inhibitor activity; inhibition, % (tested at 7.5 µM); actives 0.82% (n = 300,000); AID 1813, 2009; in the data active = inhibition above about 60%;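 also: H4 neuroglioblastoma cells stably carrying SNCA 5'UTR luciferase fusion; 0% = DMSO wells and 100% = positive control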
BaF3 tox: parental Ba/F3 cell viability inhibition, counter-screen for JAK2V617F inhibitor project, murine pro-B, CellTiter-Glo luminescence; CellTiter-Glo ATP luminescence; inhibition, % at 5.6 µM; actives 1.1% (n = 220,000); AID 1486, 2009;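 active = inhibition above a per-campaign cutoff, the mean inhibition of all tested compounds plus 3 SD, cut at about 27% in these data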;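 also: 0% = DMSO wells and 100% = JAK Inhibitor I control wells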
KLF5 inh: KLF5 expression inhibitors, primary screen, DLD-1 cells, luminescence; DLD-1 KLF5 promoter-luciferase reporter; inhibition, % at 5 µM; actives 0.23% (n = 290,000);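 active = inhibition above a per-plate limit of that plate's mean compound inhibition plus 3 SD, cut at about 60% in these data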;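 also: 0% = DMSO wells and 100% = LY294002 at 200 µM; higher means less KLF5 promoter-driven luciferase light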
APP transl inh: inhibitors of APP translation via 5'UTR reporter, primary screen, APP 5'UTR luciferase, SH-SY5Y cells. SH-SY5Y APP 5'UTR-luciferase reporter, luminescence. inhibition, % at 2 µM. actives 0.82% (n = 190,000). AID 1285, 2008;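 active = inhibition above a set limit, derived from the sample mean plus 3 SD, cut at about 45% in these data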
The depositor's hits bear a star.

For CCCCCCCN1C/C=C\C(c2ccc(OC)cc2)N(Cc2ccc(F)cc2)C(=O)[C@H]1Cc1ccccc1 (stereo partly drawn) the results were aSyn UTR inh 31.2.
COc1ccc(C(=O)CSc2nnc(-c3ccco3)c(-c3ccco3)n2)cc1 was read as Ba/F3 V617F tox 2.8, IEC-6 tox -23.6, aSyn UTR inh -35.8, BaF3 tox 2.8, KLF5 inh -8.3 and APP transl inh 66.6*.
`Cc1cccc(C)c1NC(=S)N=Nc1c(O)n(C)c2ccc(S(=O)(=O)N3CCOCC3)cc12` gave Ba/F3 V617F tox -1.0, IEC-6 tox -9.9, aSyn UTR inh 71.4*, BaF3 tox 2.4, KLF5 inh -19.0 and APP transl inh 20.3.
Screening COc1ccccc1N1CCN(C(c2cccs2)C(C)NC(=O)C(=O)N2CCOCC2)CC1 (stereo not drawn) returned IEC-6 tox -1.6, aSyn UTR inh 4.6 and KLF5 inh -19.2.
For COc1ccccc1C(=O)Nc1ccc(C2=NNC(=O)CC2C)cc1 (stereo not drawn) the results were Ba/F3 V617F tox 2.6, IEC-6 tox -0.4, aSyn UTR inh -37.5, BaF3 tox 1.7, KLF5 inh 2.8 and APP transl inh -19.3.
For Oc1ccc(Nc2nc3ccccc3nc2Nc2ccc(O)cc2)cc1 the results were Ba/F3 V617F tox 93.4*, IEC-6 tox 20.9, aSyn UTR inh 108.4*, BaF3 tox 99.7*, KLF5 inh 54.9 and APP transl inh 87.2*.
`COC(=O)CN(C)C(=O)c1ccccc1OC1CCN(S(C)(=O)=O)CC1` gave IEC-6 tox -3.7, aSyn UTR inh 8.5 and KLF5 inh -48.4.
Screening CCOC(=O)c1c(C)[nH]c(C(=O)N/N=C/c2ccc(Br)cc2)c1C returned Ba/F3 V617F tox 73.1*, IEC-6 tox 85.1*, aSyn UTR inh 39.5, BaF3 tox 77.8*, KLF5 inh 72.2* and APP transl inh 94.7*.
For CCN(CC)CCNC(=O)CCN1N=C(c2ccccc2)CCC1=O the results were IEC-6 tox 0.5, aSyn UTR inh -0.2 and KLF5 inh -47.8.
Cc1c(CCC(=O)N2CCC(C(=O)O)CC2)c(=O)oc2cc3oc4c(c3cc12)CCCC4 was read as IEC-6 tox 2.7, aSyn UTR inh 74.1* and KLF5 inh -10.8.
`COc1ccc(N/C(N)=N/c2nc(CSc3nnc(C)s3)cc(=O)[nH]2)cc1` gave Ba/F3 V617F tox 4.4, IEC-6 tox 5.0, aSyn UTR inh 3.9, BaF3 tox 13.2, KLF5 inh -5.1 and APP transl inh 15.5.
N/C(=N\OC(=O)c1ccccc1Cl)c1ccccn1 was read as Ba/F3 V617F tox 10.9, IEC-6 tox 10.9, aSyn UTR inh 84.4*, BaF3 tox 15.3, KLF5 inh -22.8 and APP transl inh -123.3.
COc1ccc(CNc2nc3ccccc3n2CCN2CCCCC2)cc1 was read as Ba/F3 V617F tox 0.0, IEC-6 tox 8.0, aSyn UTR inh -22.0, BaF3 tox -0.5, KLF5 inh -25.7 and APP transl inh -28.9.
Screening Cc1ccc(-c2nn3cnnc3c3ccccc23)cc1C returned Ba/F3 V617F tox 4.2, IEC-6 tox 13.6, aSyn UTR inh 64.2*, BaF3 tox 6.9, KLF5 inh -6.7 and APP transl inh -30.9.
`Clc1ccc(-c2c[n+](Cc3ccc(Cl)c(Cl)c3)c3n2CCC3)cc1` gave Ba/F3 V617F tox 25.5*, IEC-6 tox -0.3, BaF3 tox 39.5*, KLF5 inh -0.2 and APP transl inh -6.7.
For CC(=O)c1sc2c(c1N)c(=O)[nH]c(=O)n2-c1ccccc1 the results were IEC-6 tox 5.3, aSyn UTR inh 14.6 and KLF5 inh -14.5.
Screening CCCCCCCn1c(NC(=O)CC)nc2ccccc21 returned Ba/F3 V617F tox 1.0, IEC-6 tox 15.1, aSyn UTR inh 68.1*, BaF3 tox -1.2 and KLF5 inh -10.5.
O=C(NCc1cccnc1)c1ccc([N+](=O)[O-])cc1 was read as Ba/F3 V617F tox 1.0, IEC-6 tox -2.6, aSyn UTR inh 9.9, BaF3 tox 5.8, KLF5 inh -16.9 and APP transl inh -2.0.
`COc1cc(OC)cc(-c2cc3nc(C)c(CCC(=O)O)c(C)n3n2)c1` gave Ba/F3 V617F tox -1.5, IEC-6 tox -9.6, BaF3 tox 3.7, KLF5 inh 32.7 and APP transl inh 77.8*.
`COc1cc(-n2c(C)nc3cc(C(=O)N4CCOCC4)ccc32)cc(OC)c1OC` gave Ba/F3 V617F tox -1.6, IEC-6 tox 0.2, aSyn UTR inh 6.9, BaF3 tox 91.1*, KLF5 inh -24.6 and APP transl inh 3.0.
Screening O=C(CN(CC1CCCO1)C(=O)CNS(=O)(=O)c1ccc(F)cc1)NCc1ccc(F)cc1 (stereo not drawn) returned IEC-6 tox -1.3, aSyn UTR inh 9.2 and KLF5 inh 3.7.
For O=C(O)c1ccc(N/N=C/c2cn(Cc3ccc(F)cc3)c3ccccc23)cc1 the results were Ba/F3 V617F tox -1.0, IEC-6 tox 8.9, aSyn UTR inh -68.9, BaF3 tox -1.0 and KLF5 inh -33.0.
Screening COc1ccc(Cl)cc1S(=O)(=O)N1CCC(C(=O)NCc2ccccn2)CC1 returned aSyn UTR inh 2.6.
Screening NS(=O)(=O)OCCCc1ccccc1 returned IEC-6 tox -0.1, aSyn UTR inh 5.9 and KLF5 inh -8.1.
O=C(CSc1nnc(-c2ccco2)c(-c2ccco2)n1)Nc1ccccc1 was read as Ba/F3 V617F tox -3.4, IEC-6 tox -14.0, aSyn UTR inh 18.7, BaF3 tox -1.1, KLF5 inh -5.9 and APP transl inh 50.1*.
`O=C(Nc1ccc(S(=O)(=O)N2CCCCC2)cc1)c1ccc(CN2CCc3ccccc3C2)cc1` gave Ba/F3 V617F tox 29.9*, IEC-6 tox 12.3, aSyn UTR inh 16.3, BaF3 tox 33.7*, KLF5 inh 47.5 and APP transl inh 15.1.
CCOc1ccc2c(c1)c(N=NC(=N)N)c(O)n2C was read as Ba/F3 V617F tox 43.9*, IEC-6 tox 13.0, aSyn UTR inh -2.2, BaF3 tox 68.8*, KLF5 inh -19.0 and APP transl inh -2.3.
Cc1cc(C(=O)COC(=O)c2ccc(N)cc2)c(C)n1-c1c(C)n(C)n(-c2ccccc2)c1=O was read as Ba/F3 V617F tox 1.2, IEC-6 tox -8.4, aSyn UTR inh 12.6, BaF3 tox 10.8, KLF5 inh -33.0 and APP transl inh 10.1.
Screening Cc1ccc(C(C)C)c(OCC(=O)Nc2ccc3c(c2)nc(CCN2CCCCC2)n3C)c1 returned IEC-6 tox 6.2, aSyn UTR inh 110.3* and KLF5 inh -14.0.
`CC(C)CN1C(=O)NC(NC(=O)c2ccco2)(C(F)(F)F)C1=O` (stereo not drawn) gave Ba/F3 V617F tox 0.2, IEC-6 tox -0.6, aSyn UTR inh 8.9, BaF3 tox 95.0*, KLF5 inh -24.7 and APP transl inh 5.0.

Assay outcomes deposited in PubChem BioAssay by several laboratories.
